Most compounds without a hit are left out; they make up all but 2.9% or so of the library.
A3G deaminase: blocks human APOBEC3G single-stranded DNA deamination; Q9HC16; recombinant A3G, ssDNA deamination FAM/TAMRA fluorescence; inhibition, % at 20 µM; actives 0.28% (n = 330,000); AID 493012;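 active = inhibition of at least 40% at 20 µM, with no more than 30% in the related APOBEC3A deaminase screen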;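 also: plate controls were DMSO wells with A3G for no effect and wells lacking A3G enzyme for full effect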
Target sequence (Q9HC16 whole entry, looked up): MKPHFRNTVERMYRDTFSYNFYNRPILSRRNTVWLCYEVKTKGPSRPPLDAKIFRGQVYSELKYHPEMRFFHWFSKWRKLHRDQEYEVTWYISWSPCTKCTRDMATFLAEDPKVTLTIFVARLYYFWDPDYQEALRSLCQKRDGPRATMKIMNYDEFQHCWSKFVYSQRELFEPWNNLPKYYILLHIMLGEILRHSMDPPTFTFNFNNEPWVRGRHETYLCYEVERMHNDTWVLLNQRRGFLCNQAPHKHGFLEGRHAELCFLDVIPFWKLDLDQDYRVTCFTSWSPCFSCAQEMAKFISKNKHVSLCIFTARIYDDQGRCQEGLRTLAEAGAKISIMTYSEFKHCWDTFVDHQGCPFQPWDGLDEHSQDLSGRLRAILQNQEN
A3A deaminase: blocks human APOBEC3A ssDNA deamination; actives 0.41% (n = 330,000); inhibition, % at 20 µM; recombinant A3A, FAM/TAMRA ssDNA deamination fluorescence; P31941;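 active = at least 40% inhibition at 20 µM here, with at most 30% in a related deaminase screen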;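 also: plate controls were A3A with DMSO for no effect and wells lacking A3A enzyme for full effect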
NadD inh: blocks S. aureus nicotinate mononucleotide adenylyltransferase; AID 602399; inhibition, % at 20 µM; purified NadD enzyme, colorimetric absorbance read-out; actives 0.78% (n = 360,000); in the data active = inhibition above about 26%
H9c2 TAG inh: inhibitors of triacylglycerol accumulation | inhibition, % at 12.5 µM | actives 0.66% (n = 230,000) | H9c2 cells, Nile Red lipid (TAG) fluorescence; cells loaded with 200 µM oleic acid;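 active = pattern-corrected inhibition of lipid staining of at least 50% with the nuclear-stain viability signal not falling by more than 50%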;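 also: 0% = DMSO wells and 100% = triacsin C control wells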
PfGluPho inh: PfG6PD (Plasmodium falciparum) enzyme inhibition; PfGluPho enzyme, NADPH resazurin-diaphorase fluorescence; inhibition, % at 20 µM; actives 0.78% (n = 350,000);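 active = inhibition reaching at least a set limit at 20 µM in the primary screen, cut at about 59% in these data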;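 also: 0% = DMSO wells with substrate and 100% = DMSO wells lacking glucose-6-phosphate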
Cardio protect: modulators protecting cardiomyocytes from myocardial damage; H9c2 cardiomyocytes, H2O2 injury protection, ATPLite, 2 h; protection from H2O2 cell death, % at 20 µM; actives 0.63% (n = 360,000); AID 588492;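 active = compounds giving at least 50% protection of heart cells from peroxide-induced death in the single-dose screen, raw or plate-pattern-corrected value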;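 also: 0% = DMSO wells with peroxide and 100% = DMSO wells without peroxide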
H9c2 TAG conf: triacylglycerol accumulation inhibition, confirmation | shares compounds with H9c2 TAG inh | H9c2 lipid accumulation, Nile Red fluorescence; cells loaded with 200 µM oleic acid | inhibition, % at 12.5 µM | actives 71% (n = 990);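 active = mean inhibition across replicates of 40% or more; inactive = mean inhibition below 40%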;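 also: plate controls were DMSO only wells for no effect and Triacsin C treated wells for full effect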
The depositor's hits bear a star; · = not tested or not shown.

SMILES | A3G deaminase | A3A deaminase | NadD inh | H9c2 TAG inh | PfGluPho inh | Cardio protect | H9c2 TAG conf
O=[N+]([O-])c1cccc(S(=O)(=O)N2CN(c3ccc(Br)cc3)c3nc4ccccc4nc32)c1 | -6 | 1 | 24 | 62* | 2 | 1 | 49*
C=CC[C@@H](CC(=O)N(CCO)Cc1ccccc1)C(=O)N[C@H](COC(=O)[C@@H](CC=C)CC(=O)OC(C)(C)C)C(C)(C)C | -4 | 3 | -4 | 73* | 13 | 0 | 81*
C/C(=N\Nc1cccc([N+](=O)[O-])c1)c1ccccc1O | 0 | 1 | -6 | 6 | 58 | -16 | ·
CC(=NNc1nc2ccccc2o1)c1cc2ccccc2cn1 | · | · | -2 | -12 | 40 | 16 | ·
COc1ccc(CN(CC2CCC(C(=O)O)CC2)C(=S)Nc2cc(C)ccc2C)cc1 (stereo unspecified) | · | · | 5 | 5 | 0 | 0 | ·
O=C(CSc1cccc2cccnc12)Nc1ccccc1F | 2 | 1 | -3 | 73* | -5 | -6 | -1
COc1ccccc1N1CCN(S(=O)(=O)CCNC(=O)C2CCCC2)CC1 | -9 | -1 | -6 | 10 | -6 | 8 | ·
O=C1/C(=C/c2ccco2)CCc2ccccc21 | 3 | 12 | -4 | · | 9 | -7 | ·
CN1N=C(N)c2cn(C3OC(COP(=O)(O)O)C(O)C3O)c3ncnc1c23 (stereo unspecified) | · | · | 0 | 52* | -1 | -3 | 64*
S=c1[nH]ncn1/N=C/c1ccccc1 | 23 | -4 | 2 | -11 | 28 | -1 | ·
CC(C)c1ccc(Nc2ncc3c(n2)CCN(C(=O)Nc2ccc(F)c(Cl)c2)C3)cc1 | · | · | 17 | 87* | · | -7 | 88*
CCOC(=O)C(=O)N(C)c1c(CC)nc2c(OCCC3CCCCC3)cccn12 | · | · | 2 | 119* | · | 2 | 7
N#Cc1ccccc1NC(=O)COC(=O)c1c[nH]c2ccccc12 | -7 | 22 | -8 | 15 | 6 | 6 | ·
CCN(CC)CCNC(=O)C(Cl)=C1C(Cl)=C(Cl)C(Cl)=C1Cl | · | · | -2 | 78* | 4 | -2 | 74*
COc1ccc(Cl)cc1NC(=O)CSc1nnc(COc2ccccc2)n1N | 2 | 2 | 0 | 54* | 8 | 1 | 30
O=C(CSc1n[nH]c(-c2ccncc2)n1)Nc1ccc(Br)cc1 | 3 | 0 | 0 | 0 | -46 | -5 | ·
Cc1ccc(COc2ccsc2C(=O)NN)cc1 | -2 | 1 | -1 | · | 11 | -3 | ·
O=C(c1cnn2c1NC(c1ccc(Br)cc1)CC2C(F)(F)F)N1CCN(C23CC4CC(CC(C4)C2)C3)CC1 (stereo unspecified) | -4 | 1 | 8 | 54* | 19 | -4 | 55*
CC(C)CNS(=O)(=O)c1ccc(CCC(=O)Nc2cc(Cl)ccc2Oc2ccccc2)cc1 | -4 | 2 | 0 | 55* | 6 | -14 | 36
COc1ccc(NC(=O)c2cc(F)cc(F)c2)cc1Cl | -5 | -2 | -3 | · | 0 | -6 | ·
Cc1cc(N/N=C/c2cccc([N+](=O)[O-])c2)nc(-n2nc(C)cc2C)n1 | -13 | -2 | -13 | 71* | 14 | -6 | 16
CCN1CCN(c2ncc3c(n2)CC(c2cc(OC)c(OC)c(OC)c2)CC3=O)CC1 (stereo unspecified) | · | · | -6 | 60* | 7 | 1 | 82*
C[C@H](O)[C@@H]1CN2CCc3c([nH]c4ccc(-c5ccc6c(c5)OCO6)cc34)[C@@H]2C[C@@H]1N(C)C(=O)Nc1ccc(F)cc1 | · | · | 13 | 82* | 10 | -24 | 69*
O=C(CCCn1c(SCC(=O)NC2CCCCC2)nc2ccccc2c1=O)NCC1CCCO1 (stereo unspecified) | -5 | -2 | 5 | · | -26 | 12 | ·
